Source: PubChem
Vaccinia mCherry – inhibitors of vaccinia virus infection (mCherry reporter signal); Vaccinia virus mCherry reporter infection, fluorescence; actives 0.63% (n = 310,000); Potency, µM (highest dose often 36.5 µM), inactives show top-dose activity change, negative = inhibition, most hits filed as inhibitors; calls by dose curve; tested in A549 cells; note: nearly all actives have a fitted effect of over 35% in size
FBPA Giardia inh – blocks Giardia fructose-bisphosphate aldolase activity; A8B2U2; Potency, µM (top dose mostly 59.6 µM), inactives show top-dose activity, negative = inhibition, actives largely listed as inhibitors; actives 0.71% (n = 290,000); purified Giardia FBPA; active = well fitted inhibition curve with a large enough effect; inconclusive = small, poorly fitted or top-dose-only effect, or effect the other way; note: nearly all actives have a fitted effect of over 55% in size
Target sequence (A8B2U2 whole entry, looked up): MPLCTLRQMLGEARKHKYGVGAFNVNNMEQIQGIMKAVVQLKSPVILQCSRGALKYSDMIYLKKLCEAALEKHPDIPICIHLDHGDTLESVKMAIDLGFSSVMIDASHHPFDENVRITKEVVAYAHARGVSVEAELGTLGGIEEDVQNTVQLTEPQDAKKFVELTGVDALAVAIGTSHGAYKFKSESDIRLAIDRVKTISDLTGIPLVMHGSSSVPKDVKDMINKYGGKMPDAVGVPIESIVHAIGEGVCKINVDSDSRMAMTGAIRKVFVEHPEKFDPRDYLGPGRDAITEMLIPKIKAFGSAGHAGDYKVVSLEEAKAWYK
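40 nM FBPA preincubated 10 min at RT with compound (up to 57.5 uM final), then substrate plus GAPDH/TPI/NAD/arsenate coupling and diaphorase/resazurin added. Fluorescence read after 20 min at RT, 525/598 nm.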
FMDV inh – foot and mouth disease virus antiviral activity; AID 1159524; Potency, µM (doses to about 57.9 µM), inactives show at the top dose activity change, negative = inhibition, actives largely listed as inhibitors; actives 1.2% (n = 410,000); FMDV antiviral cell-based qHTS; calls by dose curve; tested in HEK293T cells; note: read-out not given here; nearly all actives have a fitted effect of over 45% in size
Vaccinia Venus – inhibitors of vaccinia virus (Venus reporter); Vaccinia virus Venus reporter expression, fluorescence; Potency, µM (doses to about 36.5 µM), without a hit: at the highest dose activity change, negative = inhibition, actives largely listed as inhibitors; actives 0.46% (n = 330,000); AID 720580; calls by dose curve; tested in A549 cells; note: nearly all actives have a fitted effect of over 30% in size
Numbers without * were called inactive; i = inactive; u = inconclusive; x = not tested or not shown; [ ] = another dose, or the depositor's remark. A selection: hits, their analogues and other compounds. The true share with any hit is near 2.2%. % is set by controls: 0 for no effect and ±100 for the full control effect; potency is the fitted concentration of half-maximal effect.

SMILES	Vaccinia mCherry	FBPA Giardia inh	FMDV inh	Vaccinia Venus
Cc1cc(C)nc(-c2cccc3c2OC(CNC(=O)c2ccc(Cn4nc(C)cc4C)cc2)C3)n1 (stereo not drawn)	-5%	x	-9%	3%
COc1cc(C=C2CCCC(=Cc3ccc(OCC4CO4)c(OC)c3)C2=O)ccc1OCC1CO1 (stereo not drawn)	u	x	11µM*	u
CCCc1[nH]nc2c1C(c1ccccc1OC)C(C#N)=C(N)O2 (stereo not drawn)	-12%	-15%	28µM*	-20%
Cc1csc(NC(=O)CSc2ncnc3c2cnn3-c2ccccc2Cl)n1	u	1%	14µM*	u
CCCOc1ccccc1C1CC(=O)Nc2cc3c(cc21)OCCO3 (stereo not drawn)	u	-14%	22µM*	u
CC(O)COCC1OC2OC3C(COCC(C)O)OC(OC4C(COCC(C)O)OC(OC5C(COCC(C)O)OC(OC6C(COCC(C)O)OC(OC7C(COCC(C)O)OC(OC8C(COCC(C)O)OC(OC1C(OCC(C)O)C2OCC(C)O)C(OCC(C)O)C8OCC(C)O)C(OCC(C)O)C7OCC(C)O)C(OCC(C)O)C6OCC(C)O)C(OCC(C)O)C5OCC(C)O)C(OCC(C)O)C4OCC(C)O)C(OCC(C)O)C3OCC(C)O (stereo not drawn)	-13%	x	x	-15%
COC(=O)C1=C(C(=O)OC)[C@@H]2N(C)c3ccccc3[C@@]23C[C@@H](C(=O)OC)N(S(=O)(=O)c2ccc(C#N)cc2)C3=N1	x	3%[12.9 µM]	x	x
Cc1[nH]n(-c2ccccc2)c(=O)c1N=Nc1c(O)cc(S(=O)(=O)N(C)C)c2ccccc12	u	x	13µM*	u
O=S(=O)(c1cccs1)N1CCN(c2ccnc3cc(Cl)ccc23)CC1	u	-3%	u	u
COCCn1c(C)cc(C(=O)COC(=O)c2n[nH]c3ccccc23)c1C	x	3%	11µM*	x
CCOc1ccc(CCNC(=O)c2cccc(S(=O)(=O)N3CCCCC3)c2)cc1OCC	-22%	x	28µM*	-28%
CC(=O)c1c(C)[nH]c(C(=O)OCC(=O)Nc2cc(Cl)ccc2[N+](=O)[O-])c1C	x	-16%	28µM*	x
COc1ccc(C(=O)N2CCN(c3ccc([N+](=O)[O-])c(NCCc4ccc(OC)c(OC)c4)c3)CC2)cc1	u	-14%	8.9µM*	-21%
COc1ccc(-n2c(CCNC(=O)c3ccccc3C(F)(F)F)nnc2SC)cc1	2%	x	0%	22%
O=C(Nc1ccccc1N1CCOCC1)c1ccc([N+](=O)[O-])s1	4.5µM*	x	25%	7.9µM*
Cc1ccc(C)c(N2CCN(C(=O)CN3C(=O)CSc4c3c(C)nn4-c3ccccc3)CC2)c1	-4%	x	35µM*	-7%
COc1ccc(CCNC(=O)c2ccc(CNS(=O)(=O)c3cc(C)ccc3C)cc2)cc1OC	x	0%	20µM*	u
Cc1ccc(NC(=O)c2cnn3c2NC(=C2CC2)C=C3C(F)F)cc1C	-29%	x	x	-28%
CC(=O)N1CCN(c2ccc(NC(=O)c3ccc([N+](=O)[O-])o3)cc2Cl)CC1	u	-6%	30%	u
CCOc1ccccc1/C=N/NC(=O)c1cccc(S(=O)(=O)N(CC)CC)c1	u	u	0%	-14%
O=C(c1cccnc1)C1CCCN(Cc2ccc3c(c2)CN(C(=O)c2cnccn2)CCO3)C1 (stereo not drawn)	-4%	x	-15%	3%
COc1cc(NS(=O)(=O)c2ccc([N+](=O)[O-])cc2)c2ncccc2c1	x	18µM*	x	x
Cc1ccc2cccc(O)c2n1	-6%	x	x	-4%
O=C1CCC2S/C(=C/Nc3ccc(C(F)(F)F)cc3)C(=O)N12 (stereo not drawn)	-4%	-12%	8.9µM*	-16%
CC(=O)c1c(C)oc2c1C(=O)c1ccccc1C2=O	-15%	u	u	-2%
SMILES	Vaccinia mCherry	FBPA Giardia inh	FMDV inh	Vaccinia Venus
CC(C)N1C(=O)/C(=C\c2nc3ccccc3c(=O)[nH]2)c2ccccc21	-11%	19%	40µM*	-6%
O=C1c2cccc3cccc(c23)C(=O)N1c1nccs1	x	0%	-15%	x
CC1=Nc2ccccc2/C1=C/c1c(O)n(C)c(=O)[nH]c1=O	i	-18%	32µM*	-9%
Fc1cccc(NC(=S)N2CCc3ccccc32)c1	-15%	x	-5%	-3%
COc1ccc(NC(=O)CC(C(=O)O)C(C)c2ccccc2)cc1 (stereo not drawn)	i	7%	-11%	-8%
O=C(/C=C/c1ccc(Cl)cc1)c1cccnc1	u	-5%	-7%	u
Cc1nnc(N/N=C/c2ccccc2O)n1N	u	7.1µM*	26%	u
CCc1ccc(NC(=O)c2ccc3c(c2)CCN3S(C)(=O)=O)cc1	i	x	-7%	-28%
Cc1c2ccncc2c(C)c2c1[nH]c1ccccc12	11µM*	-8%	-21%	10µM*
COC(=O)C[C@H]1c2cc(F)ccc2S(=O)(=O)N1C1CC1	-10%	x	x	-7%
c1ccc2c(c1)[nH]c1cnccc12	3%	-2%	-16%	-7%
CCc1ccc(C2CC(=O)N3CN(c4ccccc4)CSC3=C2C#N)cc1 (stereo not drawn)	u	u	-14%	-13%
COc1ccc(S(=O)(=O)NCCCC(=O)Nc2ccc(Sc3ccc(N)cc3)cc2)cc1	x	-1%	x	x
CCN1CCN(Cc2ccc(NC(=O)c3ccc(C)c(/C=C/c4cnc(Nc5cc(N6CCNCC6)nc(C)n5)cn4)c3)cc2C(F)(F)F)CC1	u	-10%	u	8.9µM*
NS(=O)(=O)c1ccc(N=Nc2ccc(O)c3ncccc23)cc1	u	u	-16%	10µM*
CN(c1ccccc1)S(=O)(=O)c1ccc(NC(=S)NC(=O)c2ccccc2)cc1	x	-12%	-27%	-17%
COC(=O)CCSc1cc(NCCCOC(C)=O)c([N+](=O)[O-])c2nonc12	46%	x	x	11%
CCCCCc1c(-c2ccccc2F)ncn1CCc1ccccc1OC	-7%	x	32µM*	-3%
CC(=O)Nc1cccc(C(=O)/C=C/c2ccc(Br)cc2)c1	22µM*	-5%	25µM*	11µM*
NNC(=O)c1cccc(COc2ccc(Br)cc2)c1	-25%	1%	-28%	-13%
c1ccc(-c2cc(-c3ccccc3)[n+](-c3ccccc3)c(-c3ccccc3)c2)cc1	-40%	6%	18µM*	u
Fc1ccc(C(CCNCc2cccs2)c2ccco2)cc1 (stereo not drawn)	-15%	-7%	62%	-11%
O=C(c1ccco1)N1CCN(c2nc(C(F)(F)F)nc3c2nnn3Cc2ccccc2)CC1	x	-5%	14µM*	x
